The record followed here is ChEMBL document CHEMBL1961873, “Compounds: GSK PKIS; Assays: Nanosyn kinase panel” (2012).

Each structure is given as a SMILES string. Where “and” joins values, the source holds several entries; their conditions need not be identical. Equal values may be shown once.

The target in assay [1] is Mitogen-activated protein kinase 3 (Homo sapiens) (UniProt P27361). Particulars: at 1 µM.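 Further: values are mean percent inhibition of MAPK3.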
Assay [2] addresses SRSF protein kinase 3 (Homo sapiens) (UniProt Q9UPE1). Particulars: at 0.1 µM.
The target is the same in assay [3]. The settings on record: at 1 µM.
Assay [4] concerns the target Mitogen-activated protein kinase 14 (Homo sapiens) (UniProt Q16539). The settings on record: at 0.1 µM.
Assay [5] shares this target. Particulars: at 1 µM.
Assay [6] has as its target Mitogen-activated protein kinase 11 (Homo sapiens) (UniProt Q15759). Particulars: at 0.1 µM.
Assay [7] shares this target. The settings on record: at 1 µM.
The target in assay [8] is T1, Mitogen-activated protein kinase 13 (Homo sapiens) (UniProt O15264).
T1 sequence (whole entry): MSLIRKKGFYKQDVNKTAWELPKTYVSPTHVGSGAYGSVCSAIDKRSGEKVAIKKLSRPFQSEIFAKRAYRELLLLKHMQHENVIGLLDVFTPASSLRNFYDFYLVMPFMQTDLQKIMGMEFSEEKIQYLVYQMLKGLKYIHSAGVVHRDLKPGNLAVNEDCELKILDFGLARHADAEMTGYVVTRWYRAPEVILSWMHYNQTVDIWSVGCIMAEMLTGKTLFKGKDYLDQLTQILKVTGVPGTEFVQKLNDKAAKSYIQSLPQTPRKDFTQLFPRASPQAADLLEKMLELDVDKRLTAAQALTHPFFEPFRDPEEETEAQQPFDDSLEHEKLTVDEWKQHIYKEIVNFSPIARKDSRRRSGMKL
Particulars: at 0.1 µM.

For assay [9], the target named is T1, Mitogen-activated protein kinase 13 (Homo sapiens). The settings on record: at 1 µM.
Assay [10] has as its target T2, Mitogen-activated protein kinase 12 (Homo sapiens) (UniProt P53778).
T2 sequence (whole entry): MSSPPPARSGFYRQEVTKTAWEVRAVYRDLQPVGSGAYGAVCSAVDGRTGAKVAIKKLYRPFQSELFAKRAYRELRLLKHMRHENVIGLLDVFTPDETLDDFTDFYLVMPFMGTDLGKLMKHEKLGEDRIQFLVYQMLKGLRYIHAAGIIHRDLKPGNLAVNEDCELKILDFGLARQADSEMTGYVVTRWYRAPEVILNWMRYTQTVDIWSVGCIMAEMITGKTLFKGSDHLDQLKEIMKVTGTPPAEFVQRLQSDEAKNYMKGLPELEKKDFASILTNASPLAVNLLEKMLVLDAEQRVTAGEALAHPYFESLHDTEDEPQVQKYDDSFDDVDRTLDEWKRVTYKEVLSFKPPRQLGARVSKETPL
The settings on record: at 0.1 µM.

Assay [11] concerns the target T2, Mitogen-activated protein kinase 12 (Homo sapiens). The settings on record: at 1 µM.
The target in assay [12] is SRSF protein kinase 1 (Homo sapiens) (UniProt Q96SB4). The settings on record: at 0.1 µM.
Chain of SRSF protein kinase 1 (Homo sapiens) (Q96SB4 whole entry): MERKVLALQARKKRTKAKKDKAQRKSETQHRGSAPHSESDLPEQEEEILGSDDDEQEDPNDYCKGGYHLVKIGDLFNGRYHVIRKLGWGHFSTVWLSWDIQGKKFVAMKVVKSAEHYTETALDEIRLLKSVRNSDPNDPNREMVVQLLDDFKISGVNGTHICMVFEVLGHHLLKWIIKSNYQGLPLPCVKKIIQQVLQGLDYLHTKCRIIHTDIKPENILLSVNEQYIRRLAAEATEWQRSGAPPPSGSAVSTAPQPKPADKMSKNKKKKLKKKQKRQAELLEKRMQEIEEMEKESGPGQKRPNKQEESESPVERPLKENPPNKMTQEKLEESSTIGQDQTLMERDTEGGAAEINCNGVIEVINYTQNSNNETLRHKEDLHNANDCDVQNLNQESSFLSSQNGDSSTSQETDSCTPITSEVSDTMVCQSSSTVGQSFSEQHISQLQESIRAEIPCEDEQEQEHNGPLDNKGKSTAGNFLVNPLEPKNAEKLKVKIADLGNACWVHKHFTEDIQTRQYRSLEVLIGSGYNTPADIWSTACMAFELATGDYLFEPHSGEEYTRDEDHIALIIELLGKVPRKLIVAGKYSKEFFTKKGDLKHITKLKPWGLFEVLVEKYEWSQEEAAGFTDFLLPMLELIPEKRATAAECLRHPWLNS
Assay [13] shares this target. Particulars: at 1 µM.
The target in assay [14] is Phosphatidylinositol 4,5-bisphosphate 3-kinase catalytic subunit alpha isoform (Homo sapiens) (UniProt P42336). Particulars: at 0.1 µM.
Chain of Phosphatidylinositol 4,5-bisphosphate 3-kinase catalytic subunit alpha isoform (Homo sapiens) (P42336 whole entry, canonical isoform): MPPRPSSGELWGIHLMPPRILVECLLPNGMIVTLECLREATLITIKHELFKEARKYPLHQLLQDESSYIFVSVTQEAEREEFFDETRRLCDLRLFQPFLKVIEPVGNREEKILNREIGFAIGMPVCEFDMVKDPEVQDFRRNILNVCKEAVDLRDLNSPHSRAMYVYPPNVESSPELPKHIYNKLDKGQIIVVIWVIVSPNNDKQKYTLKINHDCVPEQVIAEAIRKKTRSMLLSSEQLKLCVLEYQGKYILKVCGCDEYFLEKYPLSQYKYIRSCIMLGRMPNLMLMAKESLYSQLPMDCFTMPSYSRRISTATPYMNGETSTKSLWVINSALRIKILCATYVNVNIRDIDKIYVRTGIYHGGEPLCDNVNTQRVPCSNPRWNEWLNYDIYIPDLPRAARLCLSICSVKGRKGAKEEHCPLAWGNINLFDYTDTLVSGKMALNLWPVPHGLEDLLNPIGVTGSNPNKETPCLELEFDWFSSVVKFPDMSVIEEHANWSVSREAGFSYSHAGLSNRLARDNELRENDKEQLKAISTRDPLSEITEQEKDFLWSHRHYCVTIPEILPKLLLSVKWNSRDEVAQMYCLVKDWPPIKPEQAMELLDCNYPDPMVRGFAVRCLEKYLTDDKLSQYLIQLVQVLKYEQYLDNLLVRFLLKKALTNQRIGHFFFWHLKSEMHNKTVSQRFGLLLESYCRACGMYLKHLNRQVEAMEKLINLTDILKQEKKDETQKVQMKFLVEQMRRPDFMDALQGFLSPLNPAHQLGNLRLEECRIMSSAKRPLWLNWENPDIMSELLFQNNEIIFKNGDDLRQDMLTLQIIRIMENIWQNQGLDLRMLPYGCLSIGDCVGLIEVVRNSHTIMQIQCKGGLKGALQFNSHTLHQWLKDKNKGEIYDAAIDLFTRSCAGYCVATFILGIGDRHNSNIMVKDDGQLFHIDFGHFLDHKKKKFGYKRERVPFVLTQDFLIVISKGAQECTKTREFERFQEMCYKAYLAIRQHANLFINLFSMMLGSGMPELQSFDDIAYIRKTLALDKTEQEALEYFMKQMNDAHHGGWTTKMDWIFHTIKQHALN
Assay [15] shares this target. Particulars: at 1 µM.
Assay [16] has as its target T3, Phosphatidylinositol 4,5-bisphosphate 3-kinase catalytic subunit delta isoform (Homo sapiens) (UniProt O00329).
T3 sequence (whole entry): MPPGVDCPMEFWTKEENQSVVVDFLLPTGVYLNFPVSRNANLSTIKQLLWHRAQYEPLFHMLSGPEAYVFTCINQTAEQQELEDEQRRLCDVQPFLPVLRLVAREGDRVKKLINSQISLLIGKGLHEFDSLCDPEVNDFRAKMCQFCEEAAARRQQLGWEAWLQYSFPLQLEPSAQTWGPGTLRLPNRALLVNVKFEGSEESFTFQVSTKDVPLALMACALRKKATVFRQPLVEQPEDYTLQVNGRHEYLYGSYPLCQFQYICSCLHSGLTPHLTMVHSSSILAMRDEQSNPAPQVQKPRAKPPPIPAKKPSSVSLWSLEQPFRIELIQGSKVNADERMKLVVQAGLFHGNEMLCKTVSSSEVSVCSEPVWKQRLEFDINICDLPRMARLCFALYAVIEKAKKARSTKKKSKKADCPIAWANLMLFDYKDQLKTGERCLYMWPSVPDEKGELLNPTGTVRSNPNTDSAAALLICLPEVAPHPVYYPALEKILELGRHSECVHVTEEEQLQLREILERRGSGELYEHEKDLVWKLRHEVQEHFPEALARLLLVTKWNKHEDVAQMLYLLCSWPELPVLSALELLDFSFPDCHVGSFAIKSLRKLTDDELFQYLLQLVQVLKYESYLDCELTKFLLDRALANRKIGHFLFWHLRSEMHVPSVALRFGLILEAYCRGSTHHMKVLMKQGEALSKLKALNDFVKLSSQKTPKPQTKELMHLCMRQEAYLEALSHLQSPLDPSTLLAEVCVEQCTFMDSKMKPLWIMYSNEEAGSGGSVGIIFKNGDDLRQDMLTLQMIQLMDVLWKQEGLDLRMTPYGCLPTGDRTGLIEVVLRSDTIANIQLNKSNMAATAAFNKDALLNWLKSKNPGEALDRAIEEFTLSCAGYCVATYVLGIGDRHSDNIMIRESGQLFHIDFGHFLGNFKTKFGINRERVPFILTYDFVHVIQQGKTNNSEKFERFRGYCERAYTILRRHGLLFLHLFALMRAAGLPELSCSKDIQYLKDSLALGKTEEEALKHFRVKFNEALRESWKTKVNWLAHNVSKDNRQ
Particulars: at 0.1 µM.

For assay [17], the target named is T3, Phosphatidylinositol 4,5-bisphosphate 3-kinase catalytic subunit delta isoform (Homo sapiens). Particulars: at 1 µM.
Assay [18] deals with Phosphatidylinositol 4-kinase beta (Homo sapiens) (UniProt Q9UBF8). The settings on record: at 0.1 µM.
Chain of Phosphatidylinositol 4-kinase beta (Homo sapiens) (Q9UBF8 2-816 limits assumed): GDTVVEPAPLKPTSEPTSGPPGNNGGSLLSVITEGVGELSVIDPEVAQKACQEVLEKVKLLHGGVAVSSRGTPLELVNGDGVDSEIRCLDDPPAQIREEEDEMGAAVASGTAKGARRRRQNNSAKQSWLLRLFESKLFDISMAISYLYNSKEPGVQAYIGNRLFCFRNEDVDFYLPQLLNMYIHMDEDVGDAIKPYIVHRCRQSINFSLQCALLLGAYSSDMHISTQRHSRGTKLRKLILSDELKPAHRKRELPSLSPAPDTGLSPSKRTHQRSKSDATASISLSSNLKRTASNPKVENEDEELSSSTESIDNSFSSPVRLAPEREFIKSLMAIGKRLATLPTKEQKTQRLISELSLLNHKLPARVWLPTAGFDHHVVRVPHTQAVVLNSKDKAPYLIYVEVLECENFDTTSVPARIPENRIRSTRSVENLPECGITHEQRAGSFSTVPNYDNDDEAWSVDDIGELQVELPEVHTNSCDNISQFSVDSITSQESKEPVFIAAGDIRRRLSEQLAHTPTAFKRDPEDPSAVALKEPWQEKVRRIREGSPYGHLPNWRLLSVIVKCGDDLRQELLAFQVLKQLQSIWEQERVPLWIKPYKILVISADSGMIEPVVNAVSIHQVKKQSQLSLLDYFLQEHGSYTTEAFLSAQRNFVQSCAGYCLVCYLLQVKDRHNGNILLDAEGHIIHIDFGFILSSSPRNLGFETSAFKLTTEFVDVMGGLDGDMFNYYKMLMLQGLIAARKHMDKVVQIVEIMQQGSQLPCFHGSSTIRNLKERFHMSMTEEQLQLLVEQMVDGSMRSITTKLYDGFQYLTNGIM
Assay [19] shares this target. Particulars: at 1 µM.
Assay [20] has as its target Sphingosine kinase 1 (Homo sapiens) (UniProt Q9NYA1). The settings on record: at 0.1 µM.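 Further: mean percent inhibition of SPHK1 activity, measured within the GSK PKIS screening panel.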

As a reminder, the inhibition is the drop in the measured response relative to a control, in per cent.

Chain of SRSF protein kinase 3 (Homo sapiens) (Q9UPE1 whole entry): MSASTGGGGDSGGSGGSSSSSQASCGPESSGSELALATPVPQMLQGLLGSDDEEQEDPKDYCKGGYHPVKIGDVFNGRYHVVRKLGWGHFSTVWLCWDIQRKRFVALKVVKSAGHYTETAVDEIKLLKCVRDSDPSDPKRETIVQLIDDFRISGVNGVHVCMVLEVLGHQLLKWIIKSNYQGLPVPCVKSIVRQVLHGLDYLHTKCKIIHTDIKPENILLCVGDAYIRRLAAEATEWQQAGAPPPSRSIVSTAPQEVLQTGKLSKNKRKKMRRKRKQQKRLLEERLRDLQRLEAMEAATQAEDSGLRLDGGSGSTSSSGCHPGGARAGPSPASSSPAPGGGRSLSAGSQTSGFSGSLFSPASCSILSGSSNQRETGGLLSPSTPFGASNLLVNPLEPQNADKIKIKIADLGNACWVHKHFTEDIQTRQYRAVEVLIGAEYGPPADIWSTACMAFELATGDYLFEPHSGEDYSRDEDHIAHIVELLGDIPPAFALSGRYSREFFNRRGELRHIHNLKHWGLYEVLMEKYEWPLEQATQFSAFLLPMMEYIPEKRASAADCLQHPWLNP
Chain of Mitogen-activated protein kinase 11 (Homo sapiens) (Q15759 whole entry): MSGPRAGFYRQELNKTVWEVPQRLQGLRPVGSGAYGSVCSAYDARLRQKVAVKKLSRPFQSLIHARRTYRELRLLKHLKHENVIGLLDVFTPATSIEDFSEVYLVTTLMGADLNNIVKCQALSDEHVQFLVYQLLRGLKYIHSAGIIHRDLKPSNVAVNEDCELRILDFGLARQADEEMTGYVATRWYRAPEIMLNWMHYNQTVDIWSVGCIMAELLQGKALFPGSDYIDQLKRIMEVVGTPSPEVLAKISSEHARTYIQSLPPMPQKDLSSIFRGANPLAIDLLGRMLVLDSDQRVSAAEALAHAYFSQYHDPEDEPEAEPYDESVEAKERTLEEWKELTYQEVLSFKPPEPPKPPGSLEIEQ
Chain of Sphingosine kinase 1 (Homo sapiens) (Q9NYA1 whole entry): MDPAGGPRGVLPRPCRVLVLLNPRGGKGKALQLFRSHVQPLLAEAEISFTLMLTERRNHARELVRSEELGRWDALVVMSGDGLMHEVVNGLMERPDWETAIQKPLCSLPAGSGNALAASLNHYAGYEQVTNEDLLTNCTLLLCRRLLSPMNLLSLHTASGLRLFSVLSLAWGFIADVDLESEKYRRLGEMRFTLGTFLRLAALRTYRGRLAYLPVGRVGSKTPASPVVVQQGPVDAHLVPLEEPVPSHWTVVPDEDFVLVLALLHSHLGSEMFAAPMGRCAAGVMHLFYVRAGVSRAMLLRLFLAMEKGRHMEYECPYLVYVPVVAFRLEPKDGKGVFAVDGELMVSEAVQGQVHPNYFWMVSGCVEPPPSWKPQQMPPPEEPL
Chain of Mitogen-activated protein kinase 14 (Homo sapiens) (Q16539 whole entry): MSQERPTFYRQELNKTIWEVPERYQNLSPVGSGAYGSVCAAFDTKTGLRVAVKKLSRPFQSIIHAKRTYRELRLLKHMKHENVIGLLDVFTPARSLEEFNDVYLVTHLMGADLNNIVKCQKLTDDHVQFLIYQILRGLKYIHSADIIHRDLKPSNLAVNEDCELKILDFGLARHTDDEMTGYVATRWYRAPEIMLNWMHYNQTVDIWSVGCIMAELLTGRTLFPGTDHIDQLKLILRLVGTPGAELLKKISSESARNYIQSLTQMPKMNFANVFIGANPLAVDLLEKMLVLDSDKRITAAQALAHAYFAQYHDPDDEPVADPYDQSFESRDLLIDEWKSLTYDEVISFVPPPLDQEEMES
Chain of Mitogen-activated protein kinase 3 (Homo sapiens) (P27361 whole entry): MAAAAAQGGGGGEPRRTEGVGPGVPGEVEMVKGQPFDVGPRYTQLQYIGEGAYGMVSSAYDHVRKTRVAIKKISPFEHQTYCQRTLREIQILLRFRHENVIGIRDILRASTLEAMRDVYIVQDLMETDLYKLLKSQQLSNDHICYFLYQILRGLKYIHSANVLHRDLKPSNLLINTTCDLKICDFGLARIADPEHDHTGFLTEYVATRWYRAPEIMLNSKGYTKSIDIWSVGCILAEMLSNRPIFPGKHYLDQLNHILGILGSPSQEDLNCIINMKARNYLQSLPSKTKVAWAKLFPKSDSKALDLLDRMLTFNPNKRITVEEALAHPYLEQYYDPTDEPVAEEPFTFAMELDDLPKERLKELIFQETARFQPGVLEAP

On to `Cc1cc(O)cc(C)c1/C=C/c1cncc(C(=O)OC(C)(C)C)c1`, for which the inhibition in assay [1] was 5.66%; in assay [2], -1.96%; in assay [3], -3.77%; in [4] it was 5.49%; in assay [5], 6.26%; in [6], 1.86%. The inhibition in assay [7] was 5.95%; in [8], 2.17%; in [9], 1.43%; in [10], 2.88%; in assay [11] it was 1.7%; in assay [12] it was -1.51%. The inhibition was 0.59% in [13]; 5.51% in assay [14]; 7.91% in assay [15]; 5.19% in assay [16]; 6.21% in [17]; 1.7% in assay [18]. For the same compound, the inhibition in [19] worked out at 3.49%; in assay [20] it was 2.8%.
Turning to `Cc1c2ccc(N(C)c3ccnc(Nc4cccc(S(N)(=O)=O)c4)n3)cc2nn1C`, the inhibition in assay [1] is 4.37%; in assay [2] it was -0.02%; in [3], -0.13%; in assay [4], 2.68%; in assay [5] it was 17.1%; in assay [6] it was 7.06%. Also, the inhibition is 16% in [7]; 5.49% in assay [8]; 5.64% in [9]; 5.17% in assay [10]; 3.53% in assay [11]; -1.71% in assay [12]. The inhibition in assay [13] was -3.4%; in assay [14], 4.71%; in assay [15] it was 14.4%; in assay [16], 6.47%; in assay [17] it was 29.9%; in [18], 0.59%. Further, the inhibition was found to be 1.94% in assay [19] and 1.12% in assay [20].
In the case of `COc1cc(Nc2ncc(-c3ccccc3)o2)cc(OC)c1`, the inhibition in assay [1] is 5.68%; in assay [2], -1.19%; in [3], 1.14%; in assay [4], 6.3%; in assay [5], 5.68%; in assay [6], 2.87%. The inhibition in [7] is 5.59%; in [8], 5.24%; in assay [9], 4.13%; in [10] it was 3.61%; in [11], 3.94%; in [12] it was -2.65%. Also, the inhibition in assay [13] is -2%; in [14] it was 8.32%; in assay [15] it was 6.87%; in assay [16], 5.4%; in [17], 5.83%; in assay [18], 0.33%. For the same compound, the inhibition in assay [19] came to 3.11%; in [20] it was 2.1%.
As to `Nc1ncnc2occ(-c3ccc(NC(=O)Nc4cc(C(F)(F)F)ccc4F)cc3)c12`, the inhibition in assay [1] is 2.88% and -1.29%; in [2] it was 9.33% and 10.1%; in assay [3] it was 49.1% and 43.5%; in assay [4] it was 8.71% and -2.42%; in [5] it was 36.6% and 20.3%; in assay [6] it was 6.21% and 3.71%. Further, the inhibition in [7] was 39% and 32.9%; in assay [8], 5.66% and 0.72%; in assay [9], 29.3% and 17.7%; in [10] it was 15% and 4.47%; in assay [11], 52% and 44.9%; in assay [12], 1.86% and 3.34%. Also, the inhibition in assay [13] is 28.9% and 22%; in [14], 0.21% and -1.3%; in assay [15], 1.36% and 0.28%; in assay [16], 1.09% and -2.88%; in [17], 2.46% and -0.2%; in assay [18], 0.95% and 17.2%. The inhibition in assay [19] is 10.9% and 7.67%; in [20] it was 3.31% and 0.73%.
As to `CS(=O)(=O)CCNCc1ccc(-c2ccc3ncnc(Nc4ccc(OCc5cccc(C(F)(F)F)c5)cc4)c3c2)o1`, the inhibition in [1] is 5%; in assay [2], -2.18%; in assay [3], -0.47%; in assay [4], 11.9%; in assay [5] it was 13.9%; in assay [6] it was 1.8%. In addition, the inhibition was 5.06% in assay [7]; 5.4% in assay [8]; 5.66% in [9]; 3.43% in assay [10]; 6.4% in assay [11]; -2% in [12]. In addition, the inhibition in assay [13] is -2.32%; in assay [14], 4.42%; in assay [15] it was 4.38%; in [16], 0.9%; in [17] it was 1.81%; in assay [18], 0.98%. Further, the results for the inhibition in assay [19] and in assay [20] were -0.43% and 1.49%, respectively.
Turning to `Fc1ccc(Nc2nccc(-c3c(-c4ccc(C(F)(F)F)cc4)nn4ncccc34)n2)cc1F`, the inhibition in assay [1] is -0.07%; in [2], 0.64%; in [3], 0.08%; in assay [4] it was 1.53%; in assay [5], 8.46%; in assay [6], 1.28%. The inhibition was 3.29% in assay [7]; -4.93% in [8]; 4.25% in [9]; 5.22% in assay [10]; 2.9% in assay [11]; -0.59% in [12]. Further, the inhibition in assay [13] was -3.45%; in assay [14], 3.44%; in assay [15] it was 3.77%; in assay [16], 1.05%; in assay [17] it was 2.86%; in [18], -3.81%. Besides, the values for the inhibition in [19] and in assay [20] were -1.62% and 0.46%, respectively.
